Experiment [1] has as its system Proto-oncogene tyrosine-protein kinase receptor Ret (Homo sapiens), P07949 [Y791F]. The following applies: at 1 µM.
Experiment [2] concerns the target Macrophage-stimulating protein receptor (Homo sapiens) (UniProt Q04912). The following applies: at 0.1 µM.
The target is the same in experiment [3]. The following applies: at 1 µM.
In experiment [4] the target is Proto-oncogene tyrosine-protein kinase ROS (Homo sapiens) (UniProt P08922). The following applies: at 0.1 µM.
For experiment [5] the target is unchanged. The following applies: at 1 µM.
Experiment [6] has as its target Proto-oncogene tyrosine-protein kinase Src (Homo sapiens) (UniProt P12931). Particulars: at 0.1 µM.
The target is the same in experiment [7]. The following applies: at 1 µM.
For experiment [8], the target named is Tyrosine-protein kinase Srms (Homo sapiens) (UniProt Q9H3Y6). The following applies: at 0.1 µM.
Chain of Tyrosine-protein kinase Srms (Homo sapiens) (Q9H3Y6 whole entry): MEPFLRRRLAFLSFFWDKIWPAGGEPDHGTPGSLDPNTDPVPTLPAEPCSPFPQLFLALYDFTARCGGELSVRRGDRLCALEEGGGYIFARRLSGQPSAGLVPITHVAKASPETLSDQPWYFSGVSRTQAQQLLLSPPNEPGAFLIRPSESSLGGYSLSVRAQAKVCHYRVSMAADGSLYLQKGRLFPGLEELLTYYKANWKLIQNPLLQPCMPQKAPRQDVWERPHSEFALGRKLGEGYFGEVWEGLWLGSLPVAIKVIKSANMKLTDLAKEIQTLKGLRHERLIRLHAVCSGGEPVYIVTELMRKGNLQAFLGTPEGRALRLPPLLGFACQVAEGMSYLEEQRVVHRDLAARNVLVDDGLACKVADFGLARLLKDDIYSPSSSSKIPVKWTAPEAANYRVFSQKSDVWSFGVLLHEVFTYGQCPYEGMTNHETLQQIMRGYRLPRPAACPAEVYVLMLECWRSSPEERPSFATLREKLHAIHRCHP
Experiment [9] has the same target. The following applies: at 1 µM.
The target of experiment [10] is Tyrosine-protein kinase SYK (Homo sapiens) (UniProt P43405). The following applies: at 0.1 µM.
For experiment [11] the target is unchanged. The following applies: at 1 µM.
The target of experiment [12] is T1, Tyrosine-protein kinase Tec (Homo sapiens) (UniProt P42680).
T1 sequence (whole entry): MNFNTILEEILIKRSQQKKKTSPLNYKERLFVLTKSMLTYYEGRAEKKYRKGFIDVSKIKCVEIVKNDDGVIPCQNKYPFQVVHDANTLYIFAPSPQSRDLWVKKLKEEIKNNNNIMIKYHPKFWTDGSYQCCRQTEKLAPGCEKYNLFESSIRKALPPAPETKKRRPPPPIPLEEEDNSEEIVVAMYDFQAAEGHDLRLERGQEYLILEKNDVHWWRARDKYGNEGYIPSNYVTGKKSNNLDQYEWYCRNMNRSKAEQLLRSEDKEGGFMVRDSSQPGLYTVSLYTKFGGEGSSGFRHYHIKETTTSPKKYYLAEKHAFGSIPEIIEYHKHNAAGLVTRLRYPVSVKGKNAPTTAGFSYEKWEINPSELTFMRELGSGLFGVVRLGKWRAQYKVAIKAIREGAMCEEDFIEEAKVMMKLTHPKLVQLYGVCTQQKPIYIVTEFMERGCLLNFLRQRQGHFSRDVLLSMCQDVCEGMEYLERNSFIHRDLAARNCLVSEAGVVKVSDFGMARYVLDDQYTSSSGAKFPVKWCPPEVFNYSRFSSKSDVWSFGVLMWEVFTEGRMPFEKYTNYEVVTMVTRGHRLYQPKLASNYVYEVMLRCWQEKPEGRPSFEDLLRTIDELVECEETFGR
Particulars: at 0.1 µM.

Experiment [13] has as its target T1, Tyrosine-protein kinase Tec (Homo sapiens). Particulars: at 1 µM.
For experiment [14], the target named is Angiopoietin-1 receptor (Homo sapiens) (UniProt Q02763). The following applies: at 0.1 µM.
Chain of Angiopoietin-1 receptor (Homo sapiens) (Q02763 whole entry): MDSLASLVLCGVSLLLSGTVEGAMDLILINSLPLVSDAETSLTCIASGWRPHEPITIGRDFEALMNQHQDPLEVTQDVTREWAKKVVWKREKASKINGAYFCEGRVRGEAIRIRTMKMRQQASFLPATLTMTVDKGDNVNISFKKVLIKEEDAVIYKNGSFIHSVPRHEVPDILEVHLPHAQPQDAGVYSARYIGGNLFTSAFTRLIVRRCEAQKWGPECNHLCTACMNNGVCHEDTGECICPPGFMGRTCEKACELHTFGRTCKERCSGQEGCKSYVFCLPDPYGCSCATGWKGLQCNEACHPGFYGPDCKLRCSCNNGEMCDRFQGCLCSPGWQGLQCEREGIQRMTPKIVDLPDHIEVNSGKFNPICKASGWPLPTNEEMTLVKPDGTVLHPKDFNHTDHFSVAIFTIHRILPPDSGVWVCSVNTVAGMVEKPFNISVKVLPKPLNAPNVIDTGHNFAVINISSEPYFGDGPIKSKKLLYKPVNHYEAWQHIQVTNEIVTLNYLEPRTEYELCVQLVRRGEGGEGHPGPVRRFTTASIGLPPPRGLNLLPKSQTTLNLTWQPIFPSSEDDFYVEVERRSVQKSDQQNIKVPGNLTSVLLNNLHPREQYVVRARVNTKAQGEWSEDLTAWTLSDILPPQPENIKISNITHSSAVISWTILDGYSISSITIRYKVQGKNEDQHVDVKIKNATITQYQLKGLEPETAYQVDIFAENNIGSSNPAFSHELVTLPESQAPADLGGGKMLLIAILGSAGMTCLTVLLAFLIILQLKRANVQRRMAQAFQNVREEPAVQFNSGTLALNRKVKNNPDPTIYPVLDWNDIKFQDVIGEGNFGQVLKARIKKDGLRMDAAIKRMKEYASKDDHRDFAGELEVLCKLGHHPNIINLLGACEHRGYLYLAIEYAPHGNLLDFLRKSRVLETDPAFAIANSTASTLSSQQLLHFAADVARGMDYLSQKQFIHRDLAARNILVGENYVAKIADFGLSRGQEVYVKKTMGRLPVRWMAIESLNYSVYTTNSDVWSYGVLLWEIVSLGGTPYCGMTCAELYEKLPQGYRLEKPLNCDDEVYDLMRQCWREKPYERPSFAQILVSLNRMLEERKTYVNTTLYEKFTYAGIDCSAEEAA
Experiment [15] shares this target. Particulars: at 1 µM.
In experiment [16] the target is T2, Non-receptor tyrosine-protein kinase TNK1 (Homo sapiens) (UniProt Q13470).
T2 sequence (whole entry): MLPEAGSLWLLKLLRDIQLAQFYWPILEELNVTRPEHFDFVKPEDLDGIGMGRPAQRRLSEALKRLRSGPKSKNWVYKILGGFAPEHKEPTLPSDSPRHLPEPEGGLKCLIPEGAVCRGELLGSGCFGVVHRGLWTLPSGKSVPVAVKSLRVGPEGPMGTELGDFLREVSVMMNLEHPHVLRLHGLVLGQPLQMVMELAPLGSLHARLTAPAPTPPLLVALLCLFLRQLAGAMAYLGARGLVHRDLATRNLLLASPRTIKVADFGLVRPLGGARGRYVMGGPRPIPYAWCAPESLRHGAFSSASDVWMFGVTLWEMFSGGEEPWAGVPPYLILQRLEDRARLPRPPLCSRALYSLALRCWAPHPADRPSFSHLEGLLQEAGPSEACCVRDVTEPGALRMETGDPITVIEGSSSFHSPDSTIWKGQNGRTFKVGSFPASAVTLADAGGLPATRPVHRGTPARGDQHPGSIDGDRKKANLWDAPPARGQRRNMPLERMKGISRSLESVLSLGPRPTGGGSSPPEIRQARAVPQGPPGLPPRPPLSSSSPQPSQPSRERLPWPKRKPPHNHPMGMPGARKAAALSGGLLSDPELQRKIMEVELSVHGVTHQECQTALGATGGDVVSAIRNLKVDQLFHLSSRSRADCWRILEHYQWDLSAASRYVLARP
Particulars: at 0.1 µM.

In experiment [17] the target is T2, Non-receptor tyrosine-protein kinase TNK1 (Homo sapiens). The following applies: at 1 µM.
Experiment [18] addresses Activated CDC42 kinase 1 (Homo sapiens) (UniProt Q07912). The following applies: at 0.1 µM.
The target is the same in experiment [19]. Particulars: at 1 µM.
For experiment [20], the target named is High affinity nerve growth factor receptor (Homo sapiens) (UniProt P04629). The following applies: at 0.1 µM.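 Further: each value is a mean of replicate percent inhibition readings against TRKA kinase.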

Chain of Macrophage-stimulating protein receptor (Homo sapiens) (Q04912 25-304 limits assumed): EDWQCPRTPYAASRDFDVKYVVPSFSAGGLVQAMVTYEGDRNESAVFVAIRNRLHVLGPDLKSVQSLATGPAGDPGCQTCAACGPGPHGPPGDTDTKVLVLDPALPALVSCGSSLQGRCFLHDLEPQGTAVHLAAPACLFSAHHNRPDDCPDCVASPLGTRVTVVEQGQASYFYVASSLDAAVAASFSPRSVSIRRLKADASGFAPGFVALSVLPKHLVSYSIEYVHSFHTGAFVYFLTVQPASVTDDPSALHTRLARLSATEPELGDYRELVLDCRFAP
Chain of Macrophage-stimulating protein receptor (Homo sapiens) (Q04912 310-1400 limits assumed): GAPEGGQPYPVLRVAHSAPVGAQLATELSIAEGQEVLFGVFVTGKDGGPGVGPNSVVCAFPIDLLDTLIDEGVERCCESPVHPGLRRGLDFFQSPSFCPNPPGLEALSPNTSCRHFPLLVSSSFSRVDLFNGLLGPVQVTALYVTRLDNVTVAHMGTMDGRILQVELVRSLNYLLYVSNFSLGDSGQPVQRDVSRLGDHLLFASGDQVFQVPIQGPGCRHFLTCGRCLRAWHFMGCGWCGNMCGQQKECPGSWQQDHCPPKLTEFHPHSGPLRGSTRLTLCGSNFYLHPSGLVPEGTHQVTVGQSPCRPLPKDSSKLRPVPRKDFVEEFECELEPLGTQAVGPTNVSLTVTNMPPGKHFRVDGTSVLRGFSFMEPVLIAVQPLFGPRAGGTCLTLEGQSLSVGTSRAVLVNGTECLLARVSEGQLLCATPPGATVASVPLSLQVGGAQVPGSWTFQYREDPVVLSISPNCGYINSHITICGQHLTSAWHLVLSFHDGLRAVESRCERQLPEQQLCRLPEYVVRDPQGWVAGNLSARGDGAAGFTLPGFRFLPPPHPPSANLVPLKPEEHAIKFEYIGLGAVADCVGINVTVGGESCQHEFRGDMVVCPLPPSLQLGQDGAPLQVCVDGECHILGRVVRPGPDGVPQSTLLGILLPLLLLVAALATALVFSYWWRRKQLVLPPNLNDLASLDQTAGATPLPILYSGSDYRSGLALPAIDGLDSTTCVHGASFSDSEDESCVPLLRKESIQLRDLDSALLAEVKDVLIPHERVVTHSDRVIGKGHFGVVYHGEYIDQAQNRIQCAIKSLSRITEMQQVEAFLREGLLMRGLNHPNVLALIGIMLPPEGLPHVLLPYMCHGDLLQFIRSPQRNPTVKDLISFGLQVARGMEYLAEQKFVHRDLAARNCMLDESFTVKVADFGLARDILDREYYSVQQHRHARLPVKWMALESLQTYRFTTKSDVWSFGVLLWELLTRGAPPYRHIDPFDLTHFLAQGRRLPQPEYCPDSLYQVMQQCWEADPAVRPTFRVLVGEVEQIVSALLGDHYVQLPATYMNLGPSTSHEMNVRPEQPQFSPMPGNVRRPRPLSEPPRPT
Chain of Proto-oncogene tyrosine-protein kinase receptor Ret (Homo sapiens), P07949 [Y791F] (P07949 whole entry Y791F): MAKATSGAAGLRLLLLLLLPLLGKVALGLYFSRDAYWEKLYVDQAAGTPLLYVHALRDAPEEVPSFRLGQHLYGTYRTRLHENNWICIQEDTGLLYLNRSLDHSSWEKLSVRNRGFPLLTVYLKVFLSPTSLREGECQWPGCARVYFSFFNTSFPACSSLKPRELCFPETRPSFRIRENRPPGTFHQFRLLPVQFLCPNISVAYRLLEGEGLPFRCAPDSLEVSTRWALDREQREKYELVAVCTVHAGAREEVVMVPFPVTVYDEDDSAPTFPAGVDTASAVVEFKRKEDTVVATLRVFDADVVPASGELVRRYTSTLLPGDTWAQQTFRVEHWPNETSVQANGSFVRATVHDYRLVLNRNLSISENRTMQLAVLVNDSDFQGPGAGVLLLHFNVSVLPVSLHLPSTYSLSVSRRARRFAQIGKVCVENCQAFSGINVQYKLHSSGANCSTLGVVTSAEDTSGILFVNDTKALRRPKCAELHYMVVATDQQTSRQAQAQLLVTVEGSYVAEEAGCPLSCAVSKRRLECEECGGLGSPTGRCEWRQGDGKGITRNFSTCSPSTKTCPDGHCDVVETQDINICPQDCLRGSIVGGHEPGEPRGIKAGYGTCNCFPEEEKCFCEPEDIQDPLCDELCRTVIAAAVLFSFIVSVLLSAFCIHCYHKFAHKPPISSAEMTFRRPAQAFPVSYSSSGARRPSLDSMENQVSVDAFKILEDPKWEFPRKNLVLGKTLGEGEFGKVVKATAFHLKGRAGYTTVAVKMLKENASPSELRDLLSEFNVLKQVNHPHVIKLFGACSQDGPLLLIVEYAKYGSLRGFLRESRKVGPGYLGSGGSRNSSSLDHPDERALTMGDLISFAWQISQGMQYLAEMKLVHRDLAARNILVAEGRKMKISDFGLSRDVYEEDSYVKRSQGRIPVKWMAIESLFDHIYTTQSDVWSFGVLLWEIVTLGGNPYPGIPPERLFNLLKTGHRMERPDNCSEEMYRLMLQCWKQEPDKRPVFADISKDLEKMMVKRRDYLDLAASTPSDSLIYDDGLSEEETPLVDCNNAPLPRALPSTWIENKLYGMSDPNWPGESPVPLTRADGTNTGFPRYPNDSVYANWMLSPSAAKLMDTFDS
Chain of Proto-oncogene tyrosine-protein kinase Src (Homo sapiens) (P12931 2-536 limits assumed): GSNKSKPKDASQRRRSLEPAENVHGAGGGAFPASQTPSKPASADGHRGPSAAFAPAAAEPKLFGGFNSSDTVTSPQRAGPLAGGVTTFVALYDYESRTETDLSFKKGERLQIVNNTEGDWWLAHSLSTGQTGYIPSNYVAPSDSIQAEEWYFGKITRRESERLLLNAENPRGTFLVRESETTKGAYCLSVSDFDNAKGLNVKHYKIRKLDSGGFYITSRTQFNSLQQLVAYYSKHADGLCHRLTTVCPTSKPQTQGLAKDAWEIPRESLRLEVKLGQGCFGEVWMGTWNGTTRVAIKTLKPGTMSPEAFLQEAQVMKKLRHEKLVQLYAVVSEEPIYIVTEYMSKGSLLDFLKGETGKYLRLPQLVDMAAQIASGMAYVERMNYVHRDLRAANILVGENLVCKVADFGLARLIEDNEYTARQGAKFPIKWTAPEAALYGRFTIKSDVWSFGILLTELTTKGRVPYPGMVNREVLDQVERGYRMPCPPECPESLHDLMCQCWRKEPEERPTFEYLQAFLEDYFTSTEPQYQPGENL

With `O=C1Nc2ccccc2/C1=C/Nc1ccc(-n2cncn2)cc1`, the inhibition in [1] turned out to be 53.2%; in experiment [2], 7.27%; in experiment [3], 6.25%; in [4] it was 6.51%; in [5] it was 8.39%; in experiment [6], 9.95%. Also, the inhibition in [7] is 19.2%; in experiment [8], 0.3%; in experiment [9], -0.18%; in experiment [10], -1.28%; in experiment [11], -1.86%; in experiment [12] it was 3.72%. Further, the inhibition amounted to 5.42% in experiment [13]; 0.76% in [14]; 4.4% in experiment [15]; 2.41% in experiment [16]; 14% in [17]; 0.63% in experiment [18]. In addition, the inhibition is 2.83% in experiment [19] and 6.94% in [20].
Consider `Fc1ccc(-c2c(-c3ccncc3)nc3n2CCS3)cc1`, for which the inhibition in experiment [1] was 7.69%; in [2], 7.82%; in [3], 5.85%; in [4], 2.1%; in experiment [5], 8.26%; in experiment [6], -3.16%. For the same compound, the inhibition is 9.68% in experiment [7]; 0.79% in experiment [9]; 0.99% in experiment [10]; 1.49% in [11]; -1.67% in experiment [12]; -0.75% in experiment [13]. Also, the inhibition was 2.27% in [14]; 4.78% in experiment [15]; 0.74% in experiment [16]; 2.59% in [17]; 0.57% in [18]; 1.01% in experiment [19]. For the same compound, the inhibition in experiment [20] amounted to 3.03%.
On to `Cc1ccc(C(=O)NC(C)C)cc1-c1ccc(C(=O)NCC2CC2)cc1`, for which the inhibition in experiment [1] is -0.37%; in experiment [2], -4.49%; in experiment [3] it was 0.06%; in [4], -1.39%; in experiment [5], 0.55%; in experiment [6], -4.72%. The inhibition was -6.71% in [7]; -2.42% in [8]; 2.24% in experiment [9]; -0.72% in [10]; -0.36% in experiment [11]; -2.75% in experiment [12]. Moreover, the inhibition in [13] is -2.37%; in experiment [14], -0.76%; in experiment [15] it was -0.28%; in experiment [16] it was -4.74%; in experiment [17], -5.58%; in [18], -0.81%. Besides, the inhibition in [19] is 0.35%; in experiment [20], -0.37%.
In the case of `CCN(CC)Cc1ccc(Nc2nccc(-c3cnn4ncccc34)n2)cc1`, the inhibition in experiment [1] is 18.2%; in [2], 4.89%; in experiment [3], 22.4%; in experiment [4] it was 34.5%; in experiment [5] it was 70.5%; in experiment [6] it was 10.3%. Besides, the inhibition in [7] was 38.2%; in experiment [8], -1.32%; in [9] it was 0.74%; in [10] it was 1.59%; in experiment [11] it was -0.45%; in experiment [12] it was 0.83%. In addition, the inhibition in experiment [13] is 3.21%; in experiment [14] it was 3.9%; in experiment [15], 12.2%; in experiment [16], 5.27%; in experiment [17], 32%; in [18], -0.16%. Besides, the figures for the inhibition in [19] and in [20] were 3.2% and 2.7%, respectively.
Regarding `N#Cc1ccc(Oc2nccc(-c3c(-c4ccc(F)cc4)ncn3C3CCNCC3)n2)cc1`, the inhibition was determined as 9.04% in [1]; 5.63% in experiment [2]; 4.9% in experiment [3]; 5% in [4]; 7.93% in [5]; 7.01% in experiment [6]. Moreover, the inhibition in experiment [7] is 6.12%; in experiment [8], -3.21%; in [9] it was -3.22%; in experiment [10] it was -0.77%; in experiment [11] it was -3.55%; in experiment [12], 2.34%. In addition, the inhibition is 5.61% in experiment [13]; 3.13% in experiment [14]; 8.62% in [15]; -0.15% in experiment [16]; 2.6% in experiment [17]; 0.82% in experiment [18]. The figures for the inhibition in experiment [19] and in [20] were 2.05% and 2.46%, respectively.
For the compound `COc1ccc(-c2ccc3c(NC(=O)C4CC4)n[nH]c3n2)cc1`, the inhibition in [1] stood at 9.16%; in experiment [2], 6.88%; in [3], 2.2%; in experiment [4], 2.06%; in experiment [5], 3.33%; in experiment [6], 7.63%. For the same compound, the inhibition is 4.36% in [7]; -2.79% in experiment [8]; 2.08% in experiment [9]; 0.08% in experiment [10]; -2.02% in experiment [11]; 0.87% in [12]. For the same compound, the inhibition in experiment [13] is 2.47%; in [14], 2.75%; in [15], 5.88%; in [16], 1.34%; in [17], 12%; in experiment [18], 0.32%. In addition, the figures for the inhibition in [19] and in experiment [20] were 1.42% and -0.67%, respectively.
Consider `CN1CCN(CCCNc2nc3ccc(Oc4ccc(NC(=O)Nc5cc(C(F)(F)F)ccc5F)cc4)cc3[nH]2)CC1`, for which the inhibition in experiment [1] is 83.9%; in experiment [2], -2.7%; in [3], 5.53%; in experiment [4], 5.6%; in [5] it was 9.76%; in [6], 4.89%. Besides, the inhibition in experiment [7] was found to be 3.58%; in [8], 2.32%; in experiment [9], 0.43%; in experiment [10], 0.25%; in experiment [11], 0.86%; in experiment [12] it was 0.68%. The inhibition is 5.07% in experiment [13]; 9.94% in experiment [14]; 53.8% in experiment [15]; -0.25% in [16]; 4.81% in experiment [17]; 2.56% in experiment [18]. Moreover, the inhibition in experiment [19] was 5.75%; in experiment [20], 2.88%.

One may read the inhibition as the drop in the measured response relative to a control, in per cent.

The record behind these values is ChEMBL document CHEMBL1961873, “Compounds: GSK PKIS; Assays: Nanosyn kinase panel” (2012).
